# About 960 (1.5%) of roughly 66,000 compounds showed an effect of 50% or more. This is one part of a sample in which strong results are shown more often than they occur.
# Tested on: Trypanosoma brucei
# Assay: Trypanosoma brucei 72 hour study
# Type: functional, organism-based
# Design: scale not given: in the data most compounds retested in dose-response had high values
structure (smiles),measurement,setting,value
O=C(Nc1ccccc1)C1=CC2(CCNCC2)c2ccccc21,Percent Effect,"30.3 µM, […]",93.57%
O=C(C1=CC2(CCNCC2)c2ccccc21)N1CCCC1,Percent Effect,"30 µM, 30.03 µM",-13.07%
CC(=O)N1CCC2(C=C(C(=O)NC3CC3)c3ccccc32)CC1,Percent Effect,"30.3 µM, […]",3.653%
CC(=O)N1CCCC(c2ccccn2)C1 (configuration not stated),Percent Effect,"30.3 µM, […]",-37.51%
CC(=O)N1CCCC(c2ccc(Cc3ccccc3)cn2)C1 (configuration not stated),Percent Effect,"30.3 µM, […]",98.95%
CC(=O)N1CCCC(c2ccc(Br)cn2)C1 (configuration not stated),Percent Effect,"30.3 µM, […]",11.45%
CC1(C)CN(Cc2csc(CS(C)(=O)=O)n2)Cc2ccccc21,Percent Effect,"30.3 µM, […]",100.6%
CS(=O)(=O)Cc1nc(CN2CCOc3ccccc3C2)cs1,Percent Effect,"30.3 µM, […]",7.732%
CS(=O)(=O)Cc1nc(CN2CCc3ccccc3CC2)cs1,Percent Effect,"30.3 µM, […]",3.123%
CCc1noc(CN(C)CC(c2cccs2)N2CCOCC2)n1 (configuration not stated),Percent Effect,"30.3 µM, […]",-14.32%
O=C1CC[C@]2(CC[C@@H](NC(=O)NCc3ccccc3)CC2)N1,Percent Effect,"30.3 µM, […]",-21.31%
CC(C)C[C@@H]1N[C@H](C(=O)NC2CCOCC2)Cc2c[nH]c3cccc1c23,Percent Effect,"30.3 µM, […]",74.51%
CC(C)C[C@@H]1N[C@H](C(=O)NC(C)C)Cc2c[nH]c3cccc1c23,Percent Effect,"30.3 µM, […]",19.91%
COC(=O)[C@@H]1Cc2c[nH]c3cccc(c23)[C@H](CC(C)C)N1,Percent Effect,"30.3 µM, […]",0.4079%
CC(C)C[C@@H]1N[C@H](C(=O)NCC2CC2)Cc2c[nH]c3cccc1c23,Percent Effect,"30.3 µM, […]",62.49%
CCc1cccc(N2CCC(NC(=O)C3CCOCC3)CC2)c1,Percent Effect,10 µM,-25.13%
same,Percent Effect,"30.3 µM, […]",-1.63%
O=C(NC1CCOCC1)C1CC(=O)N(Cc2ccccn2)C1 (configuration not stated),Percent Effect,"30 µM, 30.03 µM",11.72%
Cc1cnn(C2CCCN(C(=O)Cc3ccc(C#N)cc3)C2)c1 (configuration not stated),Percent Effect,10 µM,-12.45%
same,Percent Effect,"30.3 µM, […]",-6.124%
CC(C)=CCN1C(=O)[C@H]2CC[C@@H]1CN(c1ncccc1F)C2,Percent Effect,"30 µM, 30.03 µM",-6.371%
Cc1cc(=O)n(CCNS(=O)(=O)c2cccc(C(F)(F)F)c2)cn1,Percent Effect,"30 µM, 30.03 µM",-14.9%
O=C(O)C(F)(F)F.O=C(O)C(F)(F)F.c1cncc(-c2ccc3c(c2)CCC32CCN(Cc3ccco3)CC2)c1,Percent Effect,"30.3 µM, […]",53.48%
CN(C)CC(=O)N1CCC2(CCc3cc(-c4cccnc4)ccc32)CC1.O=C(O)C(F)(F)F.O=C(O)C(F)(F)F,Percent Effect,"30.3 µM, […]",1.858%
O=C(O)C(F)(F)F.O=C(O)C(F)(F)F.c1cncc(-c2ccc3c(c2)CCC32CCN(Cc3nccs3)CC2)c1,Percent Effect,"30.3 µM, […]",13.64%
CNC(=O)CN1CC[C@H]2CN(C(=O)c3cccc(C)c3)C[C@H]2C1.O=C(O)C(F)(F)F,Percent Effect,"30.3 µM, […]",-49.02%
CC[C@H](C)[C@H](N)C(=O)Nc1nc(-c2cnc(N(C)CCO)nc2)cs1,Percent Effect,"30.3 µM, […]",-2.058%
CC[C@@H](C)[C@@H](N)C(=O)Nc1cccc(-c2cnc(N(C)C)nc2)c1,Percent Effect,"30.3 µM, […]",97.6%
CC[C@@H](C)[C@@H](N)C(=O)Nc1cccc(-c2cnc(N)nc2)c1,Percent Effect,"30.3 µM, […]",-21.58%
CC[C@H](C)[C@H](N)C(=O)Nc1nc(-c2cnc(N3CCOCC3)nc2)cs1,Percent Effect,"30.3 µM, […]",13.61%
CC[C@H](C)[C@H](N)C(=O)Nc1nc(-c2cnc(N(C)C)nc2)cs1,Percent Effect,"30.3 µM, […]",53.79%
CC[C@@H](C)[C@@H](N)C(=O)Nc1cccc(-c2cnc(N(C)CCO)nc2)c1,Percent Effect,"30.3 µM, […]",-10.78%
COc1ccc(N(c2ccccc2)c2ccc(C(=O)O)s2)cc1,Percent Effect,"30.3 µM, […]",-3.945%
O=C(O)CC(O)(CC(=O)O)C(=O)O.OCCN(Cc1ccncc1)CC1(c2ccc(Cl)cc2)CC1,Percent Effect,"30.3 µM, […]",-34.12%
Cn1cnc2c1C(COCC1CCOCC1)CN(C1CCOCC1)C2.O=C(O)C(F)(F)F.O=C(O)C(F)(F)F (configuration not stated),Percent Effect,"30 µM, 30.03 µM",15.95%
Cl.c1cnc2c(c1)cc([C@H]1CCCO1)n2CCN1CCCC1,Percent Effect,"30.3 µM, […]",24.71%
Cn1cccc1C(=O)N1CCC2(CCCN2Cc2ccccc2)CC1.O=C(O)C(F)(F)F,Percent Effect,"30 µM, 30.03 µM",11.3%
Cc1nn(C)c2c(=O)n(CC(=O)Nc3cc(Cl)cc(Cl)c3)nnc12,Percent Effect,"30 µM, 30.03 µM",63.83%
CCn1nc(C)c2nnn(CC(=O)Nc3cccc(Cl)c3)c(=O)c21,Percent Effect,"30 µM, 30.03 µM",35.21%
CCn1nc(C)c2nnn(CC(=O)Nc3ccccc3)c(=O)c21,Percent Effect,"30.3 µM, […]",-5.47%
CCn1nc(C)cc1C(=O)N1C[C@@H]2C[C@@H](C)O[C@@H]2C1.O=C(O)C(F)(F)F,Percent Effect,"30.3 µM, […]",3.708%
COCC1CN(C(=O)c2ccoc2)Cc2cnn(CC3CCOCC3)c21.O=C(O)C(F)(F)F (configuration not stated),Percent Effect,"30.3 µM, […]",-46.76%
NC1C=C(C(F)(F)F)NC=C1c1ccccc1 (configuration not stated),Percent Effect,"30.3 µM, […]",8.109%
CC(C)CC(=O)N1C[C@@H]2CCN(c3cnccn3)C[C@@H]2C1.O=C(O)C(F)(F)F,Percent Effect,"30.3 µM, […]",-10.22%
CC(C)(C)OC(=O)NCCNC(=O)c1ccc2cc[nH]c2c1,Percent Effect,"30 µM, 30.03 µM",3.798%
CC(C)(C)S(=O)(=O)CCNC(=O)c1ccc2cc[nH]c2c1,Percent Effect,"30 µM, 30.03 µM",101.8%
CC(C)(C)S(=O)(=O)CCNC(=O)c1ccc2ccccc2c1,Percent Effect,"30 µM, 30.03 µM",-8.633%
CN1CCN(CCO)C(=O)C12CCN(Cc1ccsc1)CC2.O=C(O)C(F)(F)F.O=C(O)C(F)(F)F,Percent Effect,"30.3 µM, […]",-7.984%
CN(C(=O)[C@H]1CSCN1C(=O)OC(C)(C)C)C1CC1,Percent Effect,"30 µM, 30.03 µM",-17.54%
Cn1nc2c(cc1=O)CN(Cc1coc(-c3ccc(F)cc3)n1)CC2,Percent Effect,"30.3 µM, […]",21.89%
Cn1nc2c(cc1=O)CN(Cc1coc(-c3cccc(F)c3)n1)CC2,Percent Effect,"30.3 µM, […]",75.84%
Cn1nc2c(cc1=O)CN(Cc1coc(-c3ccccc3)n1)CC2,Percent Effect,"30.3 µM, […]",-6.992%
CN1CCN(c2ccc(F)cc2NC(=O)NCc2ccon2)CC1,Percent Effect,"30.3 µM, […]",-94.37%
Cc1nccn1CC1CCN(C(=O)Cc2ccccc2)CC1,Percent Effect,"30 µM, 30.03 µM",-11.09%
CC(C)N(C)Cc1cnc2n1CCN(Cc1ccsc1)C2.O=C(O)C(F)(F)F.O=C(O)C(F)(F)F,Percent Effect,"30.3 µM, […]",-0.145%
Cc1cc(-c2nccs2)nc(C2CCN(Cc3ccc(F)cc3)CC2)n1.Cl,Percent Effect,"30.3 µM, […]",-1.786%
CC(C)(C)c1cc(NC(=O)CN2CCc3cncnc3C2)on1,Percent Effect,"30.3 µM, […]",8.588%
same,Percent Effect,"10 mM, 10 mM as filed; unlikely as a test dose",-38.22%
CC(C)c1cc(NC(=O)CN2CCc3cncnc3C2)on1,Percent Effect,"30 µM, 30.03 µM",51%
Cc1cc(NC(=O)CN2CCc3cncnc3C2)on1,Percent Effect,"30.3 µM, […]",8.362%
same,Percent Effect,"10 mM, 10 mM as filed; unlikely as a test dose",-44.64%
COC[C@@H]1CCC[C@@]12CN(Cc1ccco1)CCO2.O=C(O)C(F)(F)F,Percent Effect,"30 µM, 30.03 µM",-1.793%
CCn1cc(N2Cc3nc(N4CCCC4)ncc3C2=O)cn1,Percent Effect,"30.3 µM, […]",-27.06%
Cc1cc(N2CCN(C(=O)C(C)n3ccnc3C(C)C)CC2)cc(C)n1 (configuration not stated),Percent Effect,"30 µM, 30.03 µM",-26.06%
Cc1cccnc1N1CCN(C(=O)C(C)n2ccnc2C(C)C)CC1 (configuration not stated),Percent Effect,"30 µM, 30.03 µM",78.55%
CC(C)c1nccn1C(C)C(=O)N1CCN(c2ccccc2Cl)CC1 (configuration not stated),Percent Effect,"30 µM, 30.03 µM",16.25%
CN(C)CC1CN(C(=O)CCc2ccccc2)Cc2nccn2C1.O=C(O)C(F)(F)F (configuration not stated),Percent Effect,"30 µM, 30.03 µM",-27.78%
O=C1O[C@@H]2CN(CCc3ccccc3)C[C@@H]2N1CCCN1CCOCC1,Percent Effect,"30 µM, 30.03 µM",-26.55%
O=C1O[C@@H]2CN(Cc3ccccc3)C[C@@H]2N1CCCN1CCOCC1,Percent Effect,"30 µM, 30.03 µM",65.91%
O=C1O[C@@H]2CN(Cc3ccncc3)C[C@@H]2N1CCCN1CCOCC1,Percent Effect,"30 µM, 30.03 µM",-21.02%
CC(C)CC(=O)N1CC[C@@H]2[C@H](CC1)N(Cc1cccnc1)CCS2(=O)=O.O=C(O)C(F)(F)F.O=C(O)C(F)(F)F,Percent Effect,"30.3 µM, […]",-39.88%
Cc1cccc(CN(Cc2ccccn2)S(=O)(=O)N(C)C)c1,Percent Effect,"30.3 µM, […]",5.656%
Cc1cccc(CN(Cc2ccccn2)Cc2ncc(C(C)(C)C)o2)c1,Percent Effect,"30.3 µM, […]",99.39%
CCN(Cc1cccc(Cl)c1)Cc1ncc(C(C)(C)C)o1,Percent Effect,"30.3 µM, […]",-76.17%
Cc1ccc(SCCN(C)C(=O)c2cn([C@H]3CC[C@@H](N)CC3)nn2)cc1,Percent Effect,"30.3 µM, […]",-119%
Cc1ccc(SCCCNC(=O)c2cn([C@H]3CC[C@@H](N)CC3)nn2)cc1,Percent Effect,"30.3 µM, […]",59.21%
CCN(CCSc1ccccc1)C(=O)c1cn([C@H]2CC[C@@H](N)CC2)nn1,Percent Effect,"30.3 µM, […]",-71.42%
CC(=O)Nc1nc(CN2CCCCC2Cn2cccn2)cs1 (configuration not stated),Percent Effect,"30 µM, 30.03 µM",16.1%
CC(=O)Nc1nc(CN2CCCC2Cn2cncn2)cs1 (configuration not stated),Percent Effect,"30 µM, 30.03 µM",3.686%
CCCc1nc(CN2CCCC2Cn2cccn2)cs1 (configuration not stated),Percent Effect,"30.3 µM, […]",100.2%
CN(C)C(=O)Cc1nc(CN2CCCC2Cn2cccn2)cs1 (configuration not stated),Percent Effect,"30.3 µM, […]",-75.86%
CCCc1nc(CN2CCCCC2Cn2cncn2)cs1 (configuration not stated),Percent Effect,"30.3 µM, […]",101.4%
same,Percent Effect,"10 mM, 10 mM as filed; unlikely as a test dose",-40.08%
CC(=O)Nc1nc(CN2CCCC2Cn2cccn2)cs1 (configuration not stated),Percent Effect,"30.3 µM, […]",98.13%
CC(C)c1nc(CN2CCCC2CN2CCCC2)cs1 (configuration not stated),Percent Effect,"30.3 µM, […]",99.84%
CC(C)c1nc(CN2CCCCC2Cn2cncn2)cs1 (configuration not stated),Percent Effect,"30.3 µM, […]",7.247%
same,Percent Effect,"10 mM, 10 mM as filed; unlikely as a test dose",-40.32%
CN(C)C(=O)Cc1nc(CN2CCCCC2Cn2cccn2)cs1 (configuration not stated),Percent Effect,"30 µM, 30.03 µM",-14.9%
CN(C)C(=O)Cc1nc(CN2CCCCC2Cn2cncn2)cs1 (configuration not stated),Percent Effect,"30.3 µM, […]",-54.68%
CCCc1nc(CN2CCCC2Cn2cncn2)cs1 (configuration not stated),Percent Effect,"30 µM, 30.03 µM",2.721%
CC(C)c1nc(CN2CCCCC2)cs1,Percent Effect,"30 µM, 30.03 µM",11.44%
CN(C)Cc1nc(-n2cnc(C(=O)NCC3CC3)c2)n2ccccc12,Percent Effect,"30.3 µM, […]",-8.964%
CN1C(=O)CC(C(=O)O)C12CCN(c1ccc3ccccc3n1)CC2 (configuration not stated),Percent Effect,"30 µM, 30.03 µM",-0.482%
COc1ccc(CC(=O)N2CC(=O)NCC(C)(C)C2)cc1,Percent Effect,"30.3 µM, […]",-15.32%
O=C(NC[C@@H]1C[C@@H]2CN(C(=O)CO)C[C@H]2O1)c1ccsc1,Percent Effect,"30.3 µM, […]",-12.73%
Cc1nn(C)c(C)c1S(=O)(=O)N1CC[C@@H]2O[C@@H](C)C[C@H]2C1.O=C(O)C(F)(F)F,Percent Effect,"30.3 µM, […]",5.348%
CN(C)CCN1C(=O)CCC12CCCN(C(=O)C1CC=CC1)CC2.O=C(O)C(F)(F)F (configuration not stated),Percent Effect,"30.3 µM, […]",14.28%

# Reference: ChEMBL document CHEMBL3988442, “University of Dundee, Small-Polar-MMV Screening Library” (2021)
